According to PubChem BioAssay (EPA / NIEHS):
Inconclusive results are not listed. The source made the active and inactive calls. How the source made its calls: active means hit-call score of the fitted dose curve at least 0.9, where 1 is the maximum; inconclusive means response in the unintended direction; inactive means score below 0.9.

Target: Cellular tumor antigen p53 (Homo sapiens) (UniProt P04637)
Experiment: TOX21_p53_BLA_p2_ratio: Tox21 HCT-116 p53 Agonism Beta-lactamase Assay, Ratio, Phase 2 (AID 2283592)
Outline: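 Human colon HCT116 cells with an inducible p53 beta-lactamase reporter are exposed to test chemicals for 16 h at 37C. Reporter induction is read as the 460/530 nm emission ratio after CCF4-AM loading, normalized to DMSO.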

Chain of Cellular tumor antigen p53 (Homo sapiens) (P04637 whole entry, looked up): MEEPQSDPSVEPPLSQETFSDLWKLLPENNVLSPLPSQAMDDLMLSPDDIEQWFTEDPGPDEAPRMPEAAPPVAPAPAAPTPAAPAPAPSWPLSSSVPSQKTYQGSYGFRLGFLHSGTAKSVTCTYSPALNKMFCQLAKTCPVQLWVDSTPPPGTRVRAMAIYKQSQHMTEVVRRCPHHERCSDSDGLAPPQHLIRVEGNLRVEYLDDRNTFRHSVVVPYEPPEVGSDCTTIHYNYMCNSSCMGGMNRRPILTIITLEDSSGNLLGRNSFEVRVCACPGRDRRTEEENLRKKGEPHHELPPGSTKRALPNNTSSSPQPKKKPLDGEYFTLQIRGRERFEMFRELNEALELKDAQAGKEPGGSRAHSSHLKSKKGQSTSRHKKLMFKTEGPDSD

Compound | outcome | AC50
CN(C)CCN(Cc1ccc(Cl)cc1)c1ccccn1 | inactive | –
C=CCc1ccccc1OCC(O)CNC(C)C (centres undefined) | inactive | –
CC1(C)S[C@@H]2[C@H](NC(=O)C(C(=O)Oc3ccc4c(c3)CCC4)c3ccccc3)C(=O)N2[C@H]1C(=O)O (some centres undefined) | inactive | –
CCCCCCCC/C=C\CCCCCCCC(N)=O | inactive | –
CNCC(=O)N[C@@H](CCCN=C(N)N)C(=O)N[C@H](C(=O)N[C@@H](Cc1ccc(O)cc1)C(=O)N[C@H](C(=O)N[C@@H](Cc1cnc[nH]1)C(=O)N1CCC[C@H]1C(=O)N[C@@H](C)C(=O)O)C(C)C)C(C)C | inactive | –
O=C(O)CCNC(=O)c1ccccc1 | inactive | –
CC1(C)S[C@@H]2[C@H](NC(=O)Cc3ccccc3)C(=O)N2[C@H]1C(=O)O | inactive | –
Cc1ccccc1OCC(O)CNCCOc1ccc(C(N)=O)cc1 (centres undefined) | inactive | –
C=CC(=O)OCC1CCCO1 (centres undefined) | inactive | –
COC(=O)Nc1nc2ccc(C(=O)c3ccccc3)cc2[nH]1 | – | 0.192 µM (active)
O=C1c2ccccc2C(=O)C1c1ccccc1 | inactive | –
Nc1nc(N)nc(-c2cc(Cl)ccc2Cl)n1 | inactive | –
CCOC(=O)c1ccc(I)cc1 | inactive | –
NS(=O)(=O)c1cc2c(cc1Cl)NC(C(Cl)Cl)NS2(=O)=O (centres undefined) | inactive | –
COc1ccc2c(c1OC)C(=O)O[C@@H]2[C@H]1c2c(cc3c(c2OC)OCO3)CCN1C | inactive | –
O=C(O)CC(=O)O | inactive | –
O=C(c1ccccc1)C1(O)CCCCC1 | inactive | –
COC(=O)Nc1nc2ccc(C(=O)c3cccs3)cc2[nH]1 | – | 0.0943 µM (active)
C[C@@H](N)C(=O)O | inactive | –
O=C(CCNNC(=O)c1ccncc1)NCc1ccccc1 | inactive | –

Compound | outcome | AC50
NS(=O)(=O)c1cc2c(cc1Cl)NC(Cc1ccccc1)NS2(=O)=O (centres undefined) | inactive | –
Cc1ccc(Cl)c(N)c1Cl | inactive | –
CC(CN(C)C)CN1c2ccccc2CCc2ccccc21 (centres undefined) | inactive | –
COC(=O)c1cccc(Cl)c1 | inactive | –
CN1CCN(c2c(F)cc3c(=O)c(C(=O)O)cn4c3c2SCC4)CC1 | inactive | –
COc1cc2nc(N3CCN(C(=O)c4ccco4)CC3)nc(N)c2cc1OC | inactive | –
O=C(NCCCN1CCOCC1)c1ccc(Cl)cc1 | inactive | –
CC1=NN(c2ccc(C(=O)O)cc2)C(=O)C1 | inactive | –
CN1C[C@H]2c3ccccc3Oc3ccc(Cl)cc3[C@@H]2C1 | inactive | –
NC(=O)CC[C@@H]1NC(=O)[C@H](Cc2ccccc2)NC(=O)[C@H](Cc2ccc(O)cc2)NC(=O)[C@@H](N)CSSC[C@@H](C(=O)N2CCC[C@H]2C(=O)N[C@@H](CCCN=C(N)N)C(=O)NCC(N)=O)NC(=O)[C@H](CC(N)=O)NC1=O | inactive | –
O=Cc1ccc(F)c(Br)c1 | inactive | –
N=C(N)c1ccccc1 | inactive | –
CC(CN(C)C)CN1c2ccccc2S(=O)(=O)c2ccccc21 (centres undefined) | inactive | –
CCOC(=O)C1=C(C)NC(C)=C(C(=O)OC)C1c1cccc(Cl)c1Cl (centres undefined) | inactive | –
[O]=[Bi][O][Bi]=[O] | inactive | –
OCC(O)COc1ccc(Cl)cc1 (centres undefined) | inactive | –
O=C(CO)[C@@H](O)[C@H](O)[C@@H](O)CO | inactive | –
CC(=O)CCC=C(C)CC/C=C(\C)CC/C=C(\C)CCC=C(C)C | inactive | –
NC(=O)N1c2ccccc2CC(=O)c2ccccc21 | inactive | –
